The record followed here is PubChem BioAssay (EPA / NIEHS).

The structures appear in SMILES notation. Inconclusive results are not listed. Calls of active or inactive are those of the source. Rule for the calls, unless noted: active = hit-call score of the fitted dose curve at least 0.9, where 1 is the maximum; inactive = score below 0.9.

The term AC50 denotes the midpoint of the concentration-response curve, whichever way the signal moves.

Experiment [1] addresses Oxysterols receptor LXR-alpha (Homo sapiens) (UniProt Q13133). Briefly: ATG_LXRa_TRANS: Attagene TRANS-FACTORIAL HepG2 Assay for human Liver X Receptor alpha (LXRa) (AID 2282980; active = hit-call score of the fitted dose curve at least 0.9, where 1 is the maximum). The note with it: HepG2 Attagene TRANS reporter, LXRa transactivation. A digest of the protocol:
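Transient HepG2 transfectants, 24 h dosing, RT-PCR/CE mRNA reporter quantitation; gain-of-signal vs DMSO.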

The target of experiment [2] is Oxysterols receptor LXR-beta (Homo sapiens) (UniProt P55055). Briefly: ATG_LXRb_TRANS: Attagene TRANS-FACTORIAL HepG2 Assay for human Liver X Receptor beta (LXRb) (AID 2282981; active = hit-call score of the fitted dose curve at least 0.9, where 1 is the maximum). The note with it: HepG2 Attagene TRANS GAL4-LXRb reporter, mRNA. A digest of the protocol:
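HepG2 cells transiently transfected with multiple reporter transcription units carrying chimeric NR-Gal4 proteins acting on GAL4-UAS reporters; compound exposure 24 h. Reporter mRNA quantified by RT-PCR, 6-FAM labelling, HpaI digestion and capillary electrophoresis; gain of signal versus DMSO.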

Experiment [3] has as its target Hepatocyte nuclear factor 4-alpha (Homo sapiens) (UniProt P41235). Briefly: ATG_HNF4a_TRANS: Attagene TRANS-FACTORIAL HepG2 Assay for human Hepatocyte Nuclear Factor 4 alpha (HNF4a) (AID 2282982; active = hit-call score of the fitted dose curve at least 0.9, where 1 is the maximum). The conditions noted are these: HepG2 HNF4a transactivation reporter, mRNA readout. A digest of the protocol: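 HepG2 cells transiently transfected with multiplexed GAL4-UAS reporter units responsive to chimeric NR-GAL4 proteins; compound exposure 24 h. Reporter mRNA quantified by RT-PCR, 6-FAM labelling, HpaI digestion and capillary electrophoresis; gain of signal versus DMSO baseline.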

Experiment [4] has as its target Nuclear receptor subfamily 4 group A member 2 (Homo sapiens) (UniProt P43354). Briefly: ATG_NURR1_TRANS: Attagene TRANS-FACTORIAL HepG2 Assay for human Nuclear Receptor Related Protein 1 (NURR1) (AID 2282985; active = hit-call score of the fitted dose curve at least 0.9, where 1 is the maximum). The note with it: HepG2 Attagene TRANS reporter, mRNA readout. The essentials:
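HepG2 cells transiently transfected with GAL4-UAS reporter units and chimeric NR-Gal4 constructs; chemical exposure 24 h. Reporter mRNA quantified by RT-PCR, fluorescent labelling and capillary electrophoresis; gain of signal fitted relative to DMSO baseline.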

Experiment [5] addresses Transcriptional activator Myb (Homo sapiens) (UniProt P10242). The experiment in a line: ATG_Myb_CIS: Attagene CIS-FACTORIAL HepG2 Assay for human Myeloblastosis (Myb) Proto-Oncogene Transcription Factor (AID 2282986). The note with it: HepG2 Attagene CIS-FACTORIAL Myb reporter transcription; actives raise or lower the signal. The essentials: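 Steps: transfect HepG2 with cis-regulated reporter units; dose with chemical for 24 h; isolate RNA, reverse-transcribe, PCR-amplify and FAM-label reporter sequences; digest with HpaI; resolve by capillary electrophoresis. Activity fitted in both directions relative to DMSO.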

Experiment [6] addresses Nuclear respiratory factor 1 (Homo sapiens) (UniProt Q16656). Briefly: ATG_NRF1_CIS: Attagene CIS-FACTORIAL HepG2 Assay for human Nuclear Respiratory Factor 1 (NRF1) Orphan Gene (AID 2282987). The conditions noted are these: HepG2 NRF1 cis-element reporter, Attagene multiplex; actives raise or lower the signal. The essentials:
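Fluorescence intensity of labelled reporter cDNA fragments, resolved by capillary electrophoresis, served as readout for NRF1 cis-element activity. Transiently transfected HepG2 cells were dosed for 24 hours; activity in either direction was fitted against DMSO negative control.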

Experiment [7] can be described thus: ATG_NFI_CIS: Attagene CIS-FACTORIAL HepG2 Assay for human Nuclear Factor I (NFI) (AID 2282989). The conditions noted are these: HepG2 cis-regulatory reporter, NFI response element transcription; actives raise or lower the signal. The essentials:
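HepG2, transient MRTU, 24 h exposure; RNA→cDNA→PCR→FAM label→HpaI→CE fluorescence. Bidirectional fit, DMSO = baseline.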

In experiment [8] the target is Myc proto-oncogene protein (Homo sapiens) (UniProt P01106). Briefly: ATG_Myc_CIS: Attagene CIS-FACTORIAL HepG2 Assay for human Myelocytomatosis (Myc) Proto-Oncogene Transcription Factor (AID 2282990). The conditions noted are these: HepG2, Attagene cis-reporter transcription factor activity; actives raise or lower the signal. The essentials:
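Multiplexed cis-reporter transcription in HepG2 cells after 24 h chemical treatment. Reporter mRNA measured by RT-PCR and capillary electrophoresis fluorescence; activity fitted bidirectionally against DMSO control.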

Experiment [9] in a line: ATG_NRF2_ARE_CIS: Attagene CIS-FACTORIAL HepG2 Assay for human Nuclear Factor Erythroid 2 Related Factor 2 (NFR2) response to Antioxidant Response Elements (ARE) (AID 2282992). The conditions noted are these: HepG2 Attagene ARE/NRF2 reporter, transcription factor activity; actives raise or lower the signal. A digest of the protocol: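 Multiplexed reporter mRNA profiling in HepG2 after a 24 h chemical exposure. Curves fitted in both directions relative to DMSO negative control.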

The nature of experiment [10]: ATG_Oct_MLP_CIS: Attagene CIS-FACTORIAL HepG2 Assay for human Octamer-Binding Transcription Factor (Oct) (AID 2282993). The note with it: HepG2 Attagene cis-factorial Oct reporter, mRNA; actives raise or lower the signal. The essentials:
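Multiplexed cis-reporter assay in human liver HepG2 cells, 24 h incubation. Reporter RNA amplified and labelled, then resolved by capillary electrophoresis; DMSO serves as negative control and baseline.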

The nature of experiment [11]: ATG_M_06_TRANS: Attagene TRANS-FACTORIAL HepG2 Assay for M06 Transcription Factor (Internal Marker) (AID 2282983; active = hit-call score of the fitted dose curve at least 0.9, where 1 is the maximum;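 note: reporter transcript level by RT-PCR then capillary electrophoresis fluorescence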). The note with it: HepG2 Attagene TRANS M06 internal marker reporter. The essentials:
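Measured by capillary electrophoresis of fluorescently labelled RT-PCR products, this endpoint reflects reporter mRNA in HepG2 cells harbouring exogenous NR-GAL4 reporter constructs after 24 h exposure, with DMSO as baseline.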

The nature of experiment [12]: ATG_M_32_TRANS: Attagene TRANS-FACTORIAL HepG2 Assay for M32 Transcription Factor (Internal Marker) (AID 2282984; active = hit-call score of the fitted dose curve at least 0.9, where 1 is the maximum;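 note: transcript level of a background control reporter unit measured by RT-PCR and capillary electrophoresis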). The note with it: HepG2 Attagene TRANS M32 internal marker reporter. The essentials:
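HepG2 cells transiently transfected with multiple GAL4-UAS reporter transcription units, dosed for 24 hours; reporter mRNA quantified by RT-PCR, 6-FAM primer extension, HpaI digestion and capillary electrophoresis. Gain-of-signal fitted versus DMSO baseline; internal background-control marker.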

Experiment [13] addresses Glucocorticoid receptor (Homo sapiens) (UniProt P04150). The experiment in a line: ATG_GR_TRANS: Attagene TRANS-FACTORIAL HepG2 Assay for human Glucocorticoid Receptor (GR) (AID 2282978; active = hit-call score of the fitted dose curve at least 0.9, where 1 is the maximum;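 note: activators score as hits since higher reporter transcript over DMSO is fitted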). The conditions noted are these: HepG2 Attagene TRANS GR reporter, mRNA transcription. The essentials: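 In this trans-factorial format, exogenous NR-GAL4 chimeric proteins in transfected HepG2 cells regulate GAL4-UAS reporter transcription. After 24 h treatment, reporter mRNA induction relative to DMSO is read by RT-PCR and capillary electrophoresis.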

The target of experiment [14] is Cellular tumor antigen p53 (Homo sapiens) (UniProt P04637). The experiment in a line: ATG_p53_CIS: Attagene CIS-FACTORIAL HepG2 Assay for human p53 Transcription Factor (AID 2282994). The note with it: HepG2 p53 cis-element reporter, Attagene mRNA; actives raise or lower the signal. The essentials:
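Multiplexed reporter mRNA assay in human HepG2 liver cells; cis-regulated units report endogenous factor activity. Values come from bidirectional curve fitting against DMSO negative control after 24 h treatment.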

The nature of experiment [15]: ATG_NF_kB_CIS: Attagene CIS-FACTORIAL HepG2 Assay for human Nuclear Factor Kappa B (NF-kB) (AID 2282991). The conditions noted are these: HepG2 Attagene cis-factorial NF-kB reporter mRNA; actives raise or lower the signal. The essentials: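 Endogenous transcription factor activity in HepG2 was captured via cis-regulated reporter constructs; after 24 h dosing, reporter mRNA was reverse-transcribed, amplified, fluorescently labelled and sized by capillary electrophoresis, with activity fitted bidirectionally relative to DMSO.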

For experiment [16], the target named is Bile acid receptor (Homo sapiens) (UniProt Q96RI1). The experiment in a line: ATG_FXR_TRANS: Attagene TRANS-FACTORIAL HepG2 Assay for Farnesoid X Receptor (FXR) (AID 2282979; active = hit-call score of the fitted dose curve at least 0.9, where 1 is the maximum;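 note: hits raise reporter mRNA above DMSO so AC50 marks FXR activation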). The conditions noted are these: HepG2 Attagene TRANS FXR-GAL4 reporter transcription. A digest of the protocol:
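Chimeric FXR-GAL4 activity in transiently transfected human HepG2 liver cells is scored as induction of reporter mRNA after 24 h of dosing. Detection uses RT-PCR with fluorescent labelling and capillary electrophoresis, with DMSO serving as baseline.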

A short description of experiment [17]: BSK_3C_TissueFactor: BioMAP Diversity Plus: 3C Assay for Tissue Factor Biomarker Activity (AID 2282997). The conditions noted are these: BioMAP 3C HUVEC, tissue factor biomarker readout; actives raise or lower the signal. A digest of the protocol:
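Values derive from bidirectional curve fitting against DMSO of Tissue Factor ELISA signals, taken 24 h after dosing primary human umbilical vein endothelial cells.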

The nature of experiment [18]: BSK_3C_uPAR: BioMAP Diversity Plus: 3C Assay for Urokinase-type plasminogen activator receptor (uPAR) Biomarker Activity (AID 2282998). The note with it: BioMAP 3C HUVEC, uPAR biomarker ELISA; actives raise or lower the signal. The essentials:
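Dose primary human umbilical vein endothelial cells, incubate 24 h, measure cell-surface uPAR by ELISA, then fit the signal in both directions against the DMSO negative control.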
For orientation: In an ELISA, binding on a coated surface is turned into a signal by an enzyme label.

A short description of experiment [19]: BSK_3C_VCAM1: BioMAP Diversity Plus: 3C Assay for Vascular cell adhesion molecule 1 (VCAM1) Biomarker Activity (AID 2282999). The conditions noted are these: BioMAP 3C HUVEC, VCAM1 ELISA, cytokine-stimulated; actives raise or lower the signal. The essentials:
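Human umbilical vein endothelial cells were dosed with compound for 24 h, after which cell-surface VCAM-1 was quantified by ELISA. Bidirectional curve fitting used DMSO as negative control and activity baseline.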

Sequence of Hepatocyte nuclear factor 4-alpha (Homo sapiens) (P41235 whole entry, looked up, the tested form may be a part): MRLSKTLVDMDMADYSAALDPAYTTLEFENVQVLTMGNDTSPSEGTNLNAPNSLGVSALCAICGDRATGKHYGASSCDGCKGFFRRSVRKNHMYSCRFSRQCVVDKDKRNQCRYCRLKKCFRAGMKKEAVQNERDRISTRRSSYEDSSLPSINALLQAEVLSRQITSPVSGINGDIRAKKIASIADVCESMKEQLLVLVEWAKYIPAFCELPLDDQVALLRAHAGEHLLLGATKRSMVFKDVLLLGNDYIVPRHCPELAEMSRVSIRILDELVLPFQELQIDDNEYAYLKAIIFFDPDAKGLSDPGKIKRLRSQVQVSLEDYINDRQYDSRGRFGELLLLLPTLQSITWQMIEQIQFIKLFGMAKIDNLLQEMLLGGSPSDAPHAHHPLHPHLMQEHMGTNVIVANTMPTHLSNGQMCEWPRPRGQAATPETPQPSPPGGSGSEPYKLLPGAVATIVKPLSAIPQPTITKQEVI
Sequence of Myc proto-oncogene protein (Homo sapiens) (P01106 whole entry, looked up): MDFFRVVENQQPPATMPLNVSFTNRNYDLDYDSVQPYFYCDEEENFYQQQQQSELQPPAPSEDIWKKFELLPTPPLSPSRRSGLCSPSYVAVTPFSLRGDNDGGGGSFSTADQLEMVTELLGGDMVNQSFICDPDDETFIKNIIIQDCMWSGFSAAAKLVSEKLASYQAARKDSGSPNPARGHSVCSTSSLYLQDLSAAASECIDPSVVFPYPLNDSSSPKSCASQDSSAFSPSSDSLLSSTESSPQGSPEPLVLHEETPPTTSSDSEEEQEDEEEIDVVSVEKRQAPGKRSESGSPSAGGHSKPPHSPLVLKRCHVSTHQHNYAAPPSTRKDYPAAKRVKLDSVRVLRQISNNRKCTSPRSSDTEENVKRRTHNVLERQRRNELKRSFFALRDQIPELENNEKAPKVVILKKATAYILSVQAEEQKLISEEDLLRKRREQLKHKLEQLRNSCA
Sequence of Oxysterols receptor LXR-beta (Homo sapiens) (P55055 whole entry, looked up, the tested form may be a part): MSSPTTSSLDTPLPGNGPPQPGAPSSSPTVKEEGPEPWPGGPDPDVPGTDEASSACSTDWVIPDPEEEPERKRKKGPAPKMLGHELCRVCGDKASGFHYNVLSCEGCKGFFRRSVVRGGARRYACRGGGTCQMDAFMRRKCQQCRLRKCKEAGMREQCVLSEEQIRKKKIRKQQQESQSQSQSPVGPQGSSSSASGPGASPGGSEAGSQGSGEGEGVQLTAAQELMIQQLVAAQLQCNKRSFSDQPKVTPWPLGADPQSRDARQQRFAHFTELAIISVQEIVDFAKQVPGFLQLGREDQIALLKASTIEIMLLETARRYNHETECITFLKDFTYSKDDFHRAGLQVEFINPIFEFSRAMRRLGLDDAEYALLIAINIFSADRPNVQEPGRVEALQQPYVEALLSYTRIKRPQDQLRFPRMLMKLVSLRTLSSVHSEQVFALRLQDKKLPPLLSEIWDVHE
Sequence of Nuclear receptor subfamily 4 group A member 2 (Homo sapiens) (P43354 whole entry, looked up, the tested form may be a part): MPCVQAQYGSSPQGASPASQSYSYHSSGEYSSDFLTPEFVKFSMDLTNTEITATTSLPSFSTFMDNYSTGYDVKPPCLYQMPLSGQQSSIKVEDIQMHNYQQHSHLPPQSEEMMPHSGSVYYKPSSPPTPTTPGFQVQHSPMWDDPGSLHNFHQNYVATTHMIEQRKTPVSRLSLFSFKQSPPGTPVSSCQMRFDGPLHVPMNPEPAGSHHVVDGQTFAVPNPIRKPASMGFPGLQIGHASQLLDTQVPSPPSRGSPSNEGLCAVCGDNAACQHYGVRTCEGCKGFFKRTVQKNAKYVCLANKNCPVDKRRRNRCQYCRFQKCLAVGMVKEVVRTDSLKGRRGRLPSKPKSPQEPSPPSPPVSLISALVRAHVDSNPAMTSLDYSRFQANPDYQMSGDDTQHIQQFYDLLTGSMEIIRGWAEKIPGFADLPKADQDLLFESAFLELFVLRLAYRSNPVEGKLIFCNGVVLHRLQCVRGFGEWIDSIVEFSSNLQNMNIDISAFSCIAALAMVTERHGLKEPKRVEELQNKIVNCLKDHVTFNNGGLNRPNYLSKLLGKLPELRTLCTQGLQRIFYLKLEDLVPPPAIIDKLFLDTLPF
Sequence of Transcriptional activator Myb (Homo sapiens) (P10242 whole entry, looked up): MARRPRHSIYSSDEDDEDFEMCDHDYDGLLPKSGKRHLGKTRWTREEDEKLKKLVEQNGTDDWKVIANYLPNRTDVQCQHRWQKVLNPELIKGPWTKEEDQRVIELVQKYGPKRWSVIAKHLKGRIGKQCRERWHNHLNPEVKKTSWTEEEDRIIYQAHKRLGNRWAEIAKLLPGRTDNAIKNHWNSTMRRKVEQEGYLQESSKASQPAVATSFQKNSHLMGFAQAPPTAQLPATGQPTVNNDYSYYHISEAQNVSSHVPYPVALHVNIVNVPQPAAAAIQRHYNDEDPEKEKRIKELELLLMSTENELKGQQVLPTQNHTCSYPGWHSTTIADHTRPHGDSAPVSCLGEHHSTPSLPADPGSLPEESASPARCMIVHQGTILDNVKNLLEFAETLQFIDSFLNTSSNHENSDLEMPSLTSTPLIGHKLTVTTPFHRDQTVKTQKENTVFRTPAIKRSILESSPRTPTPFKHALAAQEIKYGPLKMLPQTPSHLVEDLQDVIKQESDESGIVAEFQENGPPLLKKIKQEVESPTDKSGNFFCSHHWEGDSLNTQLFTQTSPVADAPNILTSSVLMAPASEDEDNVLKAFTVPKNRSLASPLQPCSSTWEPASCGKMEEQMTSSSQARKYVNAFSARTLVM
Sequence of Nuclear respiratory factor 1 (Homo sapiens) (Q16656 whole entry, looked up, the tested form may be a part): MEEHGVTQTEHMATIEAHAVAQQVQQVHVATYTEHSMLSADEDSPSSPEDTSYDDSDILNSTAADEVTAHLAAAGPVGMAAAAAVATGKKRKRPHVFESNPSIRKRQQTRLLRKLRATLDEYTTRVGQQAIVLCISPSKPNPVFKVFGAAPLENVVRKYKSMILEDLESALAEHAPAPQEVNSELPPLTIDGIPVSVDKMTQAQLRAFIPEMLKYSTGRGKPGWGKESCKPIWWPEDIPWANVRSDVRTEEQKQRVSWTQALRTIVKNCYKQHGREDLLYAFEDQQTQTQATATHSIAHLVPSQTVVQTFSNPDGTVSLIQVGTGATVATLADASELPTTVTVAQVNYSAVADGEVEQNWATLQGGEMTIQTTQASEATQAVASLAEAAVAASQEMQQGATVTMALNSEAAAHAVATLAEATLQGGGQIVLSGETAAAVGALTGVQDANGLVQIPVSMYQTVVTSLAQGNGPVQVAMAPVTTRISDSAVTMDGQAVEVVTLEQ
Sequence of Oxysterols receptor LXR-alpha (Homo sapiens) (Q13133 whole entry, looked up): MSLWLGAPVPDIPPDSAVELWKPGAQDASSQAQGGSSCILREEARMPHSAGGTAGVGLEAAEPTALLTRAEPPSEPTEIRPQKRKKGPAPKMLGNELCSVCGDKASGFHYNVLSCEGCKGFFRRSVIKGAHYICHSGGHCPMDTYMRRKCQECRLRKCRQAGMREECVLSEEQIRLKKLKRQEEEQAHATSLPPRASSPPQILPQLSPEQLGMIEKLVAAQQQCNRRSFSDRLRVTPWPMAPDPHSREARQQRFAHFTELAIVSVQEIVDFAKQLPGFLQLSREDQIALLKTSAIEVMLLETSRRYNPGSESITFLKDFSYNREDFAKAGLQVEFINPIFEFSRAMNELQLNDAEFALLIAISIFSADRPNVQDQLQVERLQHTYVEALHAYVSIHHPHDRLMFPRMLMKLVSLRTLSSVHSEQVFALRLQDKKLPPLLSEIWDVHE
Sequence of Cellular tumor antigen p53 (Homo sapiens) (P04637 whole entry, looked up): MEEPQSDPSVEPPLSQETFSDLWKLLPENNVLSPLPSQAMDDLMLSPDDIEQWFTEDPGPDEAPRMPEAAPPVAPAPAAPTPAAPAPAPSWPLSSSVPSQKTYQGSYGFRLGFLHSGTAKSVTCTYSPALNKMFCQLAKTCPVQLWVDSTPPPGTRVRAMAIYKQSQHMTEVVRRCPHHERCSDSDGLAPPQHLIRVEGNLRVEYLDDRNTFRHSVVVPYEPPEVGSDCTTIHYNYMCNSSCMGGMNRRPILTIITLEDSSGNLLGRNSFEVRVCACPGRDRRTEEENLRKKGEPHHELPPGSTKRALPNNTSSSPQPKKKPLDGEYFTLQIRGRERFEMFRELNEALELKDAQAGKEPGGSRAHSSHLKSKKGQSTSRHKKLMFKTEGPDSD
Sequence of Bile acid receptor (Homo sapiens) (Q96RI1 whole entry, looked up, the tested form may be a part): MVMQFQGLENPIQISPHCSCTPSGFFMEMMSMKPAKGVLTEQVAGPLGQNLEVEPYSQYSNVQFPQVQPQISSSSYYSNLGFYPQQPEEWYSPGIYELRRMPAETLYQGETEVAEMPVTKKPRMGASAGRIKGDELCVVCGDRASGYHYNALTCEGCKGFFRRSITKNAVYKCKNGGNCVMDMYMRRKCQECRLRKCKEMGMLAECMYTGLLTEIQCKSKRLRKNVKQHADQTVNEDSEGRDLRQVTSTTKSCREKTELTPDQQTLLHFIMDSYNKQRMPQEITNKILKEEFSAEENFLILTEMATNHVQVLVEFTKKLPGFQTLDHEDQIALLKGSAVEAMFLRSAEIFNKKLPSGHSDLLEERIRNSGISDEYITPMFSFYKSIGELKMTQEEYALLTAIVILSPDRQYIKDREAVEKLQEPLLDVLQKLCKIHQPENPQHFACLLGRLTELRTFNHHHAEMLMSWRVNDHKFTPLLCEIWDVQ

Take `OCC=Cc1ccccc1`: the molecule was classed as inactive in experiment [1], in experiment [2], in experiment [3], in experiment [4], in [5] and in [6]. Also, the outcome in experiment [7], in experiment [8] and in experiment [10] was inactive. Moreover, in experiment [9], the AC50 is 65.9 µM (active).

On to `N#CCCNCCC#N`, for which the molecule was called inactive in [1], in experiment [2], in experiment [3], in experiment [11], in experiment [12] and in experiment [4]. For the same molecule, the molecule was called inactive in experiment [5], in experiment [6], in experiment [7], in [8], in experiment [9] and in [10].

`O=Cc1ccccc1O`: the outcome in [1], in [2], in experiment [3], in experiment [12], in experiment [4] and in [5] was inactive. The outcome in [6], in [7], in experiment [8], in [9] and in experiment [10] was inactive.

Take `CC(C)(C)c1ccc(S)cc1`: the molecule was classed as inactive in experiment [13], in experiment [11], in [12], in [5], in [6] and in experiment [7]. Moreover, the call in experiment [8], in [10] and in experiment [14] was inactive. Besides, the AC50 in experiment [9] was 16.1 µM (active).

Regarding `CC(=O)OC(C)(C)C`, the result in [1], in experiment [2], in [3], in [12], in experiment [4] and in [5] was inactive. Besides, the result in experiment [6], in experiment [7], in experiment [8], in [15], in [9] and in [10] was inactive.

For the molecule `CC(=O)C1=C(C)[C@@H]2C[C@@]3(C1)[C@H](C)CC[C@H]3C2(C)C`, the molecule was called inactive in experiment [16], in [12], in experiment [4], in experiment [5], in experiment [6] and in [8]. The result in experiment [10] was inactive. In addition, the AC50 in experiment [7] was 137 µM (active); in experiment [9] it was 70.1 µM (active).

As to `CCC(C)C1CCCCC1=O` (stereo not drawn), the molecule was classed as inactive in experiment [1], in [11], in [12], in [4], in experiment [5] and in experiment [6]. Further, the molecule was classed as inactive in [7], in experiment [8], in [9], in experiment [10] and in experiment [14].

On to `CC1(C)CC(N)CC(C)(CN)C1` (stereo not drawn), for which the result in [2], in [3], in [11], in experiment [12], in experiment [4] and in experiment [5] was inactive. Besides, the result in experiment [6], in experiment [7], in [8], in experiment [15], in experiment [9] and in [10] was inactive.

Turning to `CCOC(=O)CCCCCCCCC(=O)OCC`, the result in experiment [2], in experiment [3], in experiment [11], in [12], in experiment [4] and in [5] was inactive. The outcome in [6], in [7], in experiment [8], in experiment [15], in experiment [9] and in experiment [10] was inactive. In addition, the result in experiment [17], in experiment [18] and in experiment [19] was inactive.

Regarding `CCCCCCCCSCc1cc(C)c(O)c(CSCCCCCCCC)c1`, the molecule was called inactive in [2], in experiment [3], in experiment [11], in experiment [12], in [4] and in experiment [5]. Further, the call in experiment [6], in [8], in experiment [9], in experiment [10] and in experiment [14] was inactive.
